{"source": "PubChem BioAssay (NCI)", "note": "About 83,000 compounds went through this panel and 20% of them were active in at least one assay; those are over-represented in the sample as a whole.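 The endpoint reported here, percent growth, reads 100 for growth as untreated, 0 for no net growth and -100 for all cells dead.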 A number with no mark means an inactive call. Activity calls are given as the source filed them. Rule for the calls: active = growth percent below 10; inactive = the rest."}
{"test_system": "SNB-75 CNS", "assay": "NCI-60 one-dose screen, 48 h (100 = growth as untreated, 0 = no growth, -100 = all killed)", "conditions": "10 µM unless noted"}
{"compound": "CCC(=O)Oc1cc(/C=C/C(=O)O[C@H]2C[C@H]3CN4CCc5c([nH]c6cc(OC)ccc56)[C@@H]4C[C@@H]3[C@@H](C(=O)OC)[C@@H]2OC)ccc1OC", "growth": "36.7%"}
{"compound": "CN(C)C/C=C/C(=O)Nc1cc2c(Nc3cccc(Cl)c3F)ncnc2cc1OCCOC(F)F", "growth": "1.35% (active)"}
{"compound": "O=C1Nc2cc(Cl)ccc2Oc2cc(Oc3ccccc3)ccc21", "growth": "50.9%"}
{"compound": "c1cncc(CNc2ccccc2-c2nnc(Nc3ccc4c(c3)OCCO4)o2)c1", "growth": "33.1%"}
{"compound": "COC1=CC(c2ccc[nH]2)=N/C1=C\\c1[nH]c(C)c(C(=O)CCCCC(=O)Oc2ccc3c(c2)CCC2C3CC[C@]3(C)[C@@H](O)CC[C@@H]23)c1C", "note": "(stereo partly drawn)", "growth": "62.7%"}
{"compound": "COc1ccc(/C=c2\\sc3n(c2=O)C2C(NN=3)N(C)C(=O)N2C)cc1", "note": "(stereo not drawn)", "growth": "-20.5% (active)"}
{"compound": "Cc1sc(N=Nc2ccc(N(C)C)cc2)[n+]([O-])c1C", "growth": "82.5%"}
{"compound": "COc1cc(/C=C/C(=O)c2ccccc2O)ccc1OCCCOc1cc2c(cc1OC)C(=O)N1CCC[C@H]1C=N2", "growth": "-57.7% (active)"}
